Experimental data published in ChEMBL document CHEMBL1157539, “Thousands of chemical starting points for antimalarial lead identification” (Nature, 2010).

What was measured:
Type in all cases: functional
[1] = tested on: Plasmodium falciparum; assay: GSK_TCMDC: Inhibition of Plasmodium falciparum 3D7 in whole red blood cells, using parasite LDH activity as an index of growth. Test compounds present at 2uM
[2] = tested on: Plasmodium falciparum; assay: GSK_TCMDC: Inhibition of Plasmodium falciparum Dd2 in whole red blood cells, using parasite LDH activity as an index of growth. Test compounds present at 2uM
[3] = tested on: HepG2; assay: GSK_TCMDC: Percent inhibition of human HepG2 cell line. Test compounds present at 10uM.

Row | SMILES | Inhibition [1] | Inhibition [2] | Inhibition [3]
1 | CC[C@H](C)CNC(=O)c1ccnc(-c2ccc(CN3CCC(N4CCCC4)CC3)cc2)c1.O=C(O)C(F)(F)F | 99% | 84% | 13%
2 | COc1cccc2c(Oc3ccccc3C)ccnc12 | 85% | 45% | 0%
3 | Cl.O=c1cc(NCCCNCc2cc3c(Cl)cc(Cl)cc3[nH]2)[nH]c2ccccc12 | 100% | 0% | 0%
4 | CCOc1ccc(CCC(=O)O)cc1OCC | 94% | 0% | 60%
5 | COc1ccc(-c2nnc(Sc3ccc(C#N)c([N+](=O)[O-])c3)n2CC(C)C)cc1 | 97% | 78% | 3%
6 | OC(CNCc1ccccc1OCc1ccccc1)c1cccc(C(F)(F)F)c1 (stereo unspecified) | 99% | 99% | 12%
7 | CCCc1nc2c(N3CCCN(C(=O)NC4CCCCC4)CC3)cccc2n1Cc1ccccn1 | 89% | 10% | 10%
8 | CN(C)c1ccc(C=CC(=O)NC(=O)c2ccccc2O)cc1 | 92% | 97% | 6%
9 | COc1ccc(C)c(Nc2ccnc(Nc3cccc(-c4nc5ccccc5[nH]4)c3)n2)c1.Cl | 98% | 35% | 27%
10 | COc1ccc(-c2cccc(NC(=O)c3ccc(C#N)cc3)c2)cc1CN1CCCN(C)CC1.O=C(O)C(F)(F)F | 100% | 89% | 22%
11 | Cc1ccc2[nH]c3ccccc3c(=O)c2c1 | 93% | 74% | 0%
12 | O=C(Nc1ccc2c(c1)OCO2)c1cc(-c2cccnc2)cnc1NCc1ccc2c(c1)OCO2 | 87% | 1% | 2%
13 | Br.CC1(C)NC(N)=NC(=N)N1OCCCNC(=O)c1ccc(C(=O)NCCCON2C(=N)N=C(N)NC2(C)C)cc1 | 91% | 96% | 0%
14 | O=C(NC(Nc1ccc([N+](=O)[O-])cc1)C(Cl)(Cl)Cl)c1cccc(Cl)c1 (stereo unspecified) | 92% | 17% | 0%
15 | CN(C)c1ccc(-c2nc3cc(N)ccc3[nH]2)cc1 | 100% | 97% | 1%
16 | CCCCc1cc(NCC)nc(Nc2cccc(OC)c2)n1 | 97% | 69% | 9%
17 | CN1CCN(S(=O)(=O)c2ccc3nccc(Nc4ccc(Oc5ccccc5)cc4)c3c2)CC1.Cl | 98% | 91% | 0%
18 | NC(=O)C1CCN(Cc2cccc(-c3ccc(-c4nc5cc(C(F)(F)F)ccc5[nH]4)cc3)c2)CC1.O=C(O)C(F)(F)F | 100% | 94% | 7%
19 | CC(C)N(Cc1cnc2nc(N)nc(N)c2n1)c1ccc(Cl)c(Cl)c1 | 100% | 98% | 63%
20 | Cc1[nH]cc(Br)c(=O)c1-c1ccc(Oc2ccc(OC(F)(F)F)cc2)cc1 | 96% | 92% | 22%
21 | N#Cc1ccc(-n2cc(C(=O)Nc3ccc4c(c3)CCN(C3CCC3)CC4)c(C(F)(F)F)n2)cc1.O=C(O)C(F)(F)F | 100% | 99% | 37%

Row | SMILES | Inhibition [1] | Inhibition [2] | Inhibition [3]
22 | COCCn1c(Sc2ccc(C#N)c([N+](=O)[O-])c2)nnc1-c1ccc(N(C)C)cc1 | 89% | 66% | 2%
23 | Cl.c1ccc2c(NCCCCCCCNc3ccnc4ccccc34)ccnc2c1 | 100% | 94% | 91%
24 | CCOc1c(C)cc(C(F)(F)F)cc1CNCCCNc1cc(=O)c2ccccc2[nH]1.Cl | 97% | 1% | 0%
25 | CC(C)c1sc(N2CCN(C)CC2)nc1C(=O)NCCc1ccc(Cl)c(Cl)c1.O=C(O)C(F)(F)F | 98% | 79% | 10%
26 | COc1cc(Nc2nccc(N3CCC(NC(=O)Nc4cccc(C(C)=O)c4)C3)n2)cc(OC)c1OC (stereo unspecified) | 91% | 34% | 8%
27 | CCc1c(CCNCCCCCCNCCc2ccc(OC)c(OC)c2CC)ccc(OC)c1OC.Cl | 100% | 1% | 58%
28 | Cl.O=C(/C=C/c1ccc(Cl)c(Cl)c1)N1CCC(CCN2CCC(c3c[nH]c4cnccc34)CC2)CC1 | 100% | 100% | 93%
29 | CC(=O)Nc1ccc(C(=O)Nc2cccc(-c3ccc(-c4nc5cccc(C)c5[nH]4)cc3)c2)cn1 | 100% | 94% | 25%
30 | CN1CCCN(Cc2ccc(-c3cccc(NC(=O)c4cccc(C#N)c4)c3)cc2)CC1.O=C(O)C(F)(F)F | 100% | 64% | 17%
31 | CNC(=O)Cc1ccc(C(=O)Nc2cccc(-c3ccc(-c4nc5cccc(C)c5[nH]4)s3)c2)cc1 | 91% | 25% | 66%
32 | Cc1c[nH]c(-c2cccc(C(=O)NC3CCC(CCN4CCc5ccc(C#N)cc5CC4)CC3)c2)n1.Cl (stereo unspecified) | 100% | 69% | 23%
33 | CN1CCCN(Cc2cccc(-c3ccc(NS(=O)(=O)c4cccc5cccnc45)cc3)c2)CC1.O=C(O)C(F)(F)F | 100% | 87% | 44%
34 | O=C(Cc1ccc(NC(=O)c2ccc(O)c(-c3ccc(Cl)c(Cl)c3)c2)cc1)NCCc1ccc(Cl)c(Cl)c1 | 99% | 88% | 0%
35 | FC(F)c1nc2ccccc2n1-c1nc(N2CCOCC2)nc(N2CCOCC2)n1 [ZSTK-474] | 99% | 99% | 47%
36 | O=c1nc2[nH]c3ccccc3n2c(=O)[nH]1 | 95% | 0% | 21%
37 | O=C(Nc1ccccc1)OCCOc1ccc(CC2SC(=O)NC2=O)cc1 (stereo unspecified) | 100% | 0% | 1%
38 | COc1cc2nccc(Nc3cc(C)cc(O)c3)c2cc1OC.Cl | 97% | 0% | 0%
39 | C=CCOC(=O)N1CCC(CNCc2cccc(-c3ccc(-c4nc5ccccc5[nH]4)s3)c2)C1.O=C(O)C(F)(F)F (stereo unspecified) | 99% | 63% | 9%
40 | Cn1nccc1C(=O)NCCNCc1ccc(-c2ccc(-c3nc4ccccc4[nH]3)s2)cc1.O=C(O)C(F)(F)F | 100% | 97% | 23%
41 | Cc1cc(OCCCN2CCCCC2C)ccc1NC(=O)COc1ccc(Cl)cc1C(=O)c1cc(Cl)cc(C#N)c1 (stereo unspecified) | 91% | 14% | 23%
42 | CCC[C@@H]([C@@H](CC1CCCCC1)C(=O)N[C@H](C(=O)Nc1nccs1)C(C)(C)SC)N(O)C=O | 97% | 98% | 51%

Row | SMILES | Inhibition [1] | Inhibition [2] | Inhibition [3]
43 | CCc1cn(CCc2ccccc2)c2ccc(C(=O)N[C@@H](Cc3ccccc3)[C@H](O)CNC(C)(C)CCCC(C)C)cc12.O=CO | 98% | 99% | 66%
44 | COc1cccc(Nc2nccc(NCC(O)c3ccc(C(F)(F)F)cc3)n2)c1 (stereo unspecified) | 99% | 28% | 14%
45 | CCC[C@@H]([C@@H](CC1CCCCC1)C(=O)N[C@H](C(=O)Nc1nccs1)[C@H](C)O)N(O)C=O | 99% | 75% | 0%
46 | CCc1ccc(S(=O)(=O)Nc2cccc(CCN3CCC(N4CCCCC4)CC3)c2)cc1 | 100% | 20% | 21%
47 | O=C(NCc1ccc(F)cc1)c1cc(Br)cc(N2CCN(c3ccncc3)CC2)c1.O=C(O)C(F)(F)F | 80% | 59% | 36%
48 | CC1CCCC(NCc2c(O)ccc3ccccc23)C1.Cl (stereo unspecified) | 93% | 25% | 10%
49 | COc1ccccc1C1CC(c2ccc(Br)cc2)=NN1C(=O)c1ccccc1 (stereo unspecified) | 85% | 59% | 12%
50 | O=c1cc(NCCCNCc2ccccc2-c2ccccc2)[nH]c2ccccc12 | 88% | 46% | 0%
51 | Cc1cccc2nc(-c3cccc(-c4ccc(NC(=O)Nc5ccc(Cl)cc5)cc4)c3)[nH]c12 | 100% | 96% | 63%
52 | CCCS(=O)(=O)N1CCC(CO)(Cc2ccccc2C(F)(F)F)CC1 | 97% | 57% | 0%
53 | COc1ccc(-c2ccc(CNC3Cc4ccccc4C3)cc2)cc1S(=O)(=O)NCCN1CCCC1.O=C(O)C(F)(F)F | 100% | 99% | 30%
54 | CC(C)(C)c1ccc(C(=O)NC2CCC(CCN3CCc4ccc(S(C)(=O)=O)cc4CC3)CC2)cc1C(F)(F)F (stereo unspecified) | 88% | 11% | 54%
55 | COc1cccc(CNC(=O)[C@@H]2CN(C(=O)c3ccccc3)CCN2)c1.O=C(O)C(F)(F)F | 92% | 0% | 4%
56 | CCc1sc(N2CCC(C)CC2)nc1C(=O)Nc1ccc(F)cc1C(F)(F)F | 94% | 65% | 1%
57 | COc1ccc(CCN(C)CCCCc2ccc(NC(=O)c3cccc4c(=O)c5cc(F)ccc5sc34)cc2)cc1OC | 96% | 49% | 98%
58 | CC(C)(C)c1ccc(NC(=O)c2ccc(CN3CCCN(CC4CCCCC4)CC3)cc2)cc1.O=C(O)C(F)(F)F | 99% | 64% | 54%
59 | COc1ccc(NC(=O)/C=C/c2ccc(-c3ccc(-c4noc(C)n4)cc3)cc2)cc1OCCN(C)C.O=C(O)C(=O)O | 81% | 31% | 14%
60 | Br.CCC1N=C(N)N=C(N)N1OCCCOc1c(Cl)cc(Cl)cc1Cl (stereo unspecified) | 95% | 96% | 67%
61 | Cl.NC1CCN(CCc2ccc(NS(=O)(=O)c3cccc4ccccc34)cc2)CC1 | 94% | 4% | 21%
62 | CC(C)N1CCN(C(=O)c2ccc(CNCCCN3CCN(c4cccc(Cl)c4Cl)CC3)o2)CC1.Cl | 98% | 36% | 41%
